# A selection: hits, their analogues and other compounds. The true share with any hit is near 18%.
# TDP1 cell CPT: growth inhibition of DT40 Tdp1-/-;hTDP1 cells with camptothecin (screen for TDP1 inhibitors); chicken DT40 Tdp1-/-;hTDP1 cells + 20 nM CPT, ATP luminescence, 48 h; Potency, µM (series often up to 46.2 µM), for the others: at the top dose activity change, negative = growth inhibition, most hits filed as inhibitors; 420,000 compounds, 12% hits; AID 686979; note: potency is the fitted concentration of half-maximal effect; nearly all actives have a fitted effect of over 55% in size
#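 Chicken DT40 Tdp1-/- cells stably complemented with human TDP1 were seeded at 400 cells/well in medium containing 20 nM camptothecin, exposed to pin-transferred compounds, and grown at 37 °C for at least 48 hr. Viability was read as ATP luminescence.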
# TDP1 inh: inhibitors of human tyrosyl-DNA phosphodiesterase TDP1. Q9NUW8. recombinant TDP1, AlphaScreen DNA substrate cleavage. Potency, µM (series often up to 130 µM), without a hit: at the top dose activity change, negative = inhibition, hits mostly inhibitors. 350,000 compounds, 0.28% hits. AID 485290; note: potency is the fitted concentration of half-maximal effect; nearly all actives have a fitted effect of over 40% in size
# Target sequence (Q9NUW8 whole entry, looked up): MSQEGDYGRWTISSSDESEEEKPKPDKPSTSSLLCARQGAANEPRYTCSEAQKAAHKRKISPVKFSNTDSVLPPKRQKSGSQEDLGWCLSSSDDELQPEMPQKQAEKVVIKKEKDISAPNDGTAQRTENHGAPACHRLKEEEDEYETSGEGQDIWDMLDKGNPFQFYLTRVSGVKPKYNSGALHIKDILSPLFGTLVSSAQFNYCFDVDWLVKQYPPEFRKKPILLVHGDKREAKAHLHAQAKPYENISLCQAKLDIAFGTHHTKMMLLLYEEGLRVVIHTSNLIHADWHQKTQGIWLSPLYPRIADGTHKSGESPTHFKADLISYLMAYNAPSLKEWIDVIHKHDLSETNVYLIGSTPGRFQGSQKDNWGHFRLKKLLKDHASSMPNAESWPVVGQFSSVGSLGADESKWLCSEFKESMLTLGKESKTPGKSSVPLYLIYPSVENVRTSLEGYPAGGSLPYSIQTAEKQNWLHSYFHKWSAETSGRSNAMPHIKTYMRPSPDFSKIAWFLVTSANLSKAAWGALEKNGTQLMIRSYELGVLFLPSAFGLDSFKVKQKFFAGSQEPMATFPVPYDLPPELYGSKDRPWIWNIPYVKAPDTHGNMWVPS
#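 Enzyme-compound mixtures sat 15 min at room temperature, followed by a 5 min reaction with 15 nM final substrate and 10 min with AlphaScreen beads. Recombinant human Tdp1 was used at 1 nM final.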
# CtBP-E1A blk: inhibitors of CtBP/E1A interaction. activity change, % (concentration not given with the values). 340,000 compounds, 0.49% hits. AlphaScreen GST-E1A/His-CtBP binding, 1536-well; hits give low values; in the data active = activity change below about -65%; inconclusive = mostly about -30% to -63%
#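 GST-E1A and His-tagged CtBP (125 nM each as 5X stock) were preincubated with pin-transferred compound for 2 h at 37 °C in the dark, then glutathione donor and nickel acceptor beads were added for 1 h before AlphaScreen reading.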
# Six1-Eya2 blk: inhibitors of human Six1/Eya2 interaction. Q15475+O00167. AlphaScreen GST-Six1/His-Eya2 binding, biochemical; hits give low values. activity change, % (concentration not given with the values). 360,000 compounds, 0.56% hits. AID 651725; in the data active = activity change below about -65%; inconclusive = mostly about -30% to -63%
#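 GST-Six1 + His-Eya2 (5X stock: 250/500 nM); Tris pH 8.0, 300 mM NaCl, 0.05% BSA, 0.02% Tween 20; GSH donor/Ni acceptor beads; 1 h 37 °C dark; AlphaScreen readout.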
# IL-1B inflam inh: blocks inflammasome-driven IL-1 beta release | THP-1 LPS/ATP IL-1B secretion, AlphaLISA, 16 h; hits give low values | activity change, % at 57.5 µM | 360,000 compounds, 4.7% hits; in the data active = activity change below about -50%; inconclusive = mostly about -30% to -49%
#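 Secreted IL-1B measured by AlphaLISA bead assay after 16 h compound exposure of THP-1 cells; compounds (final up to 57.5 uM) added 1 h before LPS (250 ng/mL) and ATP (1.25 mM) stimulation; lower signal means less secretion.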
# TDP1 cell noCPT: qHTS for Inhibitors of human tyrosyl-DNA phosphodiesterase 1 (TDP1): qHTS in cells in absence of CPT. DT40 Tdp1-/- hTDP1 cells, no CPT, ATP luminescence, 48 h. Potency, µM (top dose mostly 46.2 µM), for the others: at the top dose activity change, negative = growth inhibition, most hits filed as inhibitors. 420,000 compounds, 15% hits; note: potency is the fitted concentration of half-maximal effect; nearly all actives have a fitted effect of over 55% in size
#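 Cells were dispensed at 400 per well, compounds added by pin tool, plates incubated ≥48 hr at 37 °C, then CellTiter-Glo added for 30 min at room temperature before luminescence reading. Line: DT40 Tdp1-/- complemented with hTDP1; camptothecin omitted.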
# An asterisk follows results filed as active; ? = inconclusive; . = no result given; [ ] = remark or other dose. Unless noted, calls come from the whole dose curve; as a rule, active = well fitted curve in the direction sought with a large enough effect; inconclusive = small, poorly fitted or top-dose-only effect, or another doubt; inactive = no such curve, though single readings can be large; an effect the other way counts as inactive or inconclusive. % is set by controls: 0 for no effect and ±100 for the full control effect.
SMILES,TDP1 cell CPT,TDP1 inh,CtBP-E1A blk,Six1-Eya2 blk,IL-1B inflam inh,TDP1 cell noCPT
Cc1ccc(Nc2c(-c3ccc(C)cc3)nc3c(C)cccn23)cc1,15µM*,7%,.,.,.,?
O=C(COC(=O)c1cccnc1Cl)NCc1ccc(F)cc1,-6%,0%,.,7,-9,-8%
Cc1nc2ccc(C(=O)O)cc2c2c1CC(C)S2 (centres undefined),18%,20µM*,-1,-26,0,4%
CC(C)C[C@@H](CN1CCC[C@H]1CN1C(=O)C(=O)NC[C@@H]1Cc1ccccc1)N1C[C@H](Cc2ccc(O)cc2)N(CCc2ccccc2)C(=O)C1=O,?,.,0,1,-17,?
O=C(c1ccc(F)cc1)N1CCN(c2ccc([N+](=O)[O-])c(N3CCCCC3)c2)CC1,?,9%,-21,?,-23,23µM*
COc1cccc(/C=C2\SC(=S)N(CCC(=O)NC3C=CS(=O)(=O)C3)C2=O)c1 (centres undefined),?,.,-12,-6,-67*,?
CC(=O)n1c(-c2ccccc2)c(CO)c2ccccc21,?,.,.,-4,26,?
CC(C(=O)Nc1ccc(C(F)(F)F)cc1)N(C)CC(=O)N1CCN(Cc2ccccc2)CC1 (centres undefined),?,2%,-3,0,-51*,?
CCCN1CCN(C(=S)Nc2sc(CC)cc2C(=O)OC)CC1,?,1%,.,-21,?,?
N#CC(C#N)=C1C(=O)N(CCN2CCCCC2)c2ccccc21,16µM*,.,?,-6,?,18µM*
O=C(COc1ccc(F)cc1Cl)N(Cc1nnc(-c2ccccc2Cl)o1)C1CC1,-29%,.,-19,3,-11,16µM*
C[C@H](CO)N1C[C@H](C)[C@H](CN(C)Cc2ccccc2)Oc2ccc(NC(=O)Nc3ccc(F)cc3)cc2C1=O,?,3%,-8,-18,-16,?
O=C(CSc1nc(-c2ccccc2)nc2ccccc12)Nc1cccc(C(=O)O)c1,?,5%,-30,?,2,?
CCn1cc(C2=NOC(C(=O)Nc3cccc(C(C)=O)c3)C2)c(C)n1 (centres undefined),16µM*,-5%,7,-2,-2,?
O=C(C(=O)N1CCN(c2ccccc2F)CC1)c1cn(CC(=O)N2CCOCC2)c2ccccc12,?,2%,3,1,-5,?
CCOc1ccc(CN2CCC(n3nccc3NC(=O)c3ccccc3OC)CC2)cc1,16µM*,3%[56.1 µM],-2,-3,-21,?
COc1cc(OC)cc(C(=O)NCCN2C(=O)S/C(=C\c3cccs3)C2=O)c1,16µM*,1%,.,-3,-23,16µM*
COc1ccc(-c2cc(C(=O)Nc3ccc(S(N)(=O)=O)cc3)c3ccccc3n2)cc1OC,-10%,.,.,13,13,?
Cc1cccc(Oc2nc(-c3ccccn3)nc3ccccc23)c1,1.2µM*,9%,?,?,-99*,1µM*
CC(=O)Oc1ccc(C2(C)CC(C)(C)Oc3cc(OC(C)=O)ccc32)c(OC(C)=O)c1 (centres undefined),-23%,3%,-3,-10,-4,?
O=C(c1ccc2c(c1)CCCC2)N1CCN(c2nc3c(F)cccc3s2)CC1,-26%,3%,.,.,.,?
CCOC(=O)N1CCN(C(=O)CCCn2nc(C)c3sc4ccccc4c3c2=O)CC1,?,4%,-5,4,?,26µM*
COc1ccc2c(c1)OC/C(=C/c1cccs1)C2=O,3%,3%,-1,3,-27,?
CC(=O)c1ccc(N2CCN(c3nc4c(S(=O)(=O)c5ccc(C)c(C)c5)nnn4c4ccc(Cl)cc34)CC2)cc1,0%,2%,.,.,.,0%
Cc1ccc(/C=c2/sc3n(c2=O)CCCN=3)o1,?,-12%,-1,-2,0,-18%
CCOc1ccc(CCNC(=O)c2ccc3[nH]c(C)c(C)c3c2)cc1,?,13%,.,.,.,21µM*

# Screening results (PubChem BioAssay)
